Consider 65 compounds from ChEMBL document CHEMBL3988442, “University of Dundee, Small-Polar-MMV Screening Library” (2021).

SMILES strings stand for the structures. Hit rate of the full screen: of about 48,000 compounds, about 13,000 (27%) showed an effect of 50% or more. This is one part of the list.

In the assay the test system is Wolbachia pipientis. As to the kind of experiment: Anti-Wolbachia Cell-Based Screen. Particulars: 5 µM. The class given is functional. Also on record: scale not given: in the data most compounds retested in dose-response had high values.
On to `O=C1N(c2ccc(Br)cc2)Cc2n[nH]c(=O)n21`, for which the “Percent Effect” value is given as -3.118%.

As for `CC(C(=O)Nc1ccc(N2CCCCC2)nc1)n1cncn1` (stereo not given), the “Percent Effect” value stood at 95.56%.

With `O=C(c1coc(COc2ccccc2F)n1)N1CCC[C@H]1CO`, the “Percent Effect” value turned out to be 111.3%.

For the compound `Cc1nccn1-c1ccc(N2CCC(NC(C)C(C)C)CC2)cc1` (stereo not given), the “Percent Effect” value is 16.28%.

As for `OC1CN(Cc2cccc(N3CCOCC3)c2)Cc2ccccc21` (stereo not given), the “Percent Effect” value is -36.91%.

Take `CC(C)c1nn2c(-c3cnn(C)c3)nnc2s1`: the “Percent Effect” value is given as 112.2%.

With `CCC[C@@H]1CN(C(=O)c2c(F)ccc(OC)c2F)C[C@H]1C(=O)O`, the “Percent Effect” value came to -8.772%.

In the case of `CC(C)c1cc(CN2CCC(N)CC2)no1`, the “Percent Effect” value turned out to be 118.3%.

For `Cc1ccc(-c2nc(CC(=O)N3CCCC(NC(=O)C(C)C)C3)cs2)o1` (stereo not given), the “Percent Effect” value is listed as 6.035%.

For the compound `COc1cccc(-c2cc(C3CCCNC3)ccn2)c1` (stereo not given), the “Percent Effect” value amounted to 179.8%.

`O=C(O)C(F)(F)F.O=S(=O)(C1CC1)N1C[C@@H]2CN(Cc3ccoc3)CCO[C@@H]2C1`: the “Percent Effect” value turned out to be 10.49%.

On to `CO[C@H]1CO[C@@]2(CCCN(C(=O)N(C)C)C2)C1`, for which the “Percent Effect” value was 112.3%.

With `Cl.c1cc(CNCc2ccnc(N3CCOCC3)c2)c2c(c1)OCO2`, the “Percent Effect” value is recorded as 16.56%.

In the case of `COc1ccc(C)cc1CC(=O)NS(=O)(=O)c1ccc(C(N)=O)cc1`, the “Percent Effect” value is 115.9%.

For the compound `COC(=O)c1sc(NCc2ccc(N3CCC(O)CC3)c(F)c2)nc1Cl`, the “Percent Effect” value is -2.093%.

As for `O=C(c1cc[nH]n1)N(Cc1ccccc1)CC1CCC1`, the “Percent Effect” value is reported as -1.584%.

For `O=C(Cn1ccc2ccccc21)Nc1cc(N2CCCC2)ncn1`, the “Percent Effect” value is -7.456%.

Consider `CC(C)c1nccn1C1CCCN(C(=O)c2cccc3c2OCO3)C1` (stereo not given), for which the “Percent Effect” value is on record as -5.15%.

With `COCC(=O)N1CCn2c(CN3CCN(C)CC3)cnc2C1.O=C(O)C(F)(F)F.O=C(O)C(F)(F)F`, the “Percent Effect” value is recorded as -7.166%.

`O=C(Cc1ccsc1)N1CCn2cc(Cn3cncn3)nc2C1`: the “Percent Effect” value is on record as 4.087%.

For `O=C(CCN1CCCCO1)N1CC[C@H](O)[C@@H](O)C1`, the “Percent Effect” value is on record as -19.59%.

Take `CC(c1ccc(Cl)cc1)N1CCN(CCCS(C)(=O)=O)CC1` (stereo not given): the “Percent Effect” value is recorded as -1.134%.

Take `C=C(C)CN1C(=O)CC(Cc2ccc(F)cc2)C1=O` (stereo not given): the “Percent Effect” value is given as -35.72%.

With `COCCN(Cc1ccc(F)cc1Cl)C(=O)c1cc(C)no1`, the “Percent Effect” value amounted to 3.523%.

Take `Cn1cc(CN2CCO[C@H]3CN(Cc4ccco4)C[C@H]32)cn1`: the “Percent Effect” value is -13.96%.

For `Cc1nccnc1N1CCC(Cc2ccccc2Cl)(C(=O)O)CC1`, the “Percent Effect” value is 4.229%.

As for `COCCCN(C)Cc1nc2c(cnn2C)c(=O)[nH]1`, the “Percent Effect” value is on record as -7.298%.

For `CC(NC(=O)Cc1ccccc1F)(C(N)=O)c1cccc(Cl)c1` (stereo not given), the “Percent Effect” value was 85.68%.

Turning to `O=C(NCc1cccs1)[C@]12COC[C@H]1CN(c1ncccn1)C2.O=C(O)C(F)(F)F`, the “Percent Effect” value is -12.11%.

With `CC(C)CC(CNC(=O)NCc1cc[nH]n1)N1CCOCC1` (stereo not given), the “Percent Effect” value was 6.619%.

As for `Cc1nc(CN2CCCC(N(C)Cc3c(C)noc3C)C2)no1` (stereo not given), the “Percent Effect” value was determined as 5.065%.

Turning to `CC(C)c1ccc(-c2nnn(CCNS(C)(=O)=O)n2)cc1`, the “Percent Effect” value is recorded as -15.95%.

On to `CN(C)C(=O)COCc1cncc2c1CCN(Cc1ccccn1)C2.O=C(O)C(F)(F)F.O=C(O)C(F)(F)F`, for which the “Percent Effect” value was 86.2%.

Turning to `Cc1cc(C(=O)NC(C)c2nnn[nH]2)c2cccc(C)c2n1` (stereo not given), the “Percent Effect” value is 0.7589%.

As for `COc1ccc(OC)c(CCNC(=O)CCC2CCCO2)c1` (stereo not given), the “Percent Effect” value was 18.05%.

`O=C(O)CCn1ccc2c(nnc3c(-c4ccc(F)cc4)cnn32)c1=O`: the “Percent Effect” value amounted to 102.5%.

As for `CN(Cc1noc(C2CC2)n1)C1CCN(CCc2cccs2)C1` (stereo not given), the “Percent Effect” value was 86.2%.

For the compound `Cc1csc(CNC(=O)NCc2ccc3c(c2)OCCO3)n1`, the “Percent Effect” value was -13.77%.

As to `COc1ccc(F)c(-c2cc(C(=O)NC3CC3)ccn2)c1`, the “Percent Effect” value is -1.956%.

Turning to `COc1cc2nc(C)sc2cc1NC(=O)C(C)NC(N)=O` (stereo not given), the “Percent Effect” value is given as -2.888%.

In the case of `Cn1ccnc1CN1CCCN(C(=O)c2ccc(Cl)o2)CC1`, the “Percent Effect” value is -2.733%.

Turning to `CCc1c(C(=O)N2CCCN(C(C)=O)CC2)cnn1C(C)(C)C`, the “Percent Effect” value was 7.313%.

On to `O=C(C1CCC2(CCN(CC3CCOCC3)CC2)O1)N1CCCC1.O=C(O)C(F)(F)F` (stereo not given), for which the “Percent Effect” value was -34.36%.

With `Clc1cc(NCc2nccs2)nc2[nH]ccc12`, the “Percent Effect” value amounted to 109.6%.

As for `Cc1cc(C)cc(C(C)NCc2nnc(C)s2)c1` (stereo not given), the “Percent Effect” value is -26.09%.

Turning to `Cc1cccnc1NC(=O)CNC(=O)c1ccccc1Cl`, the “Percent Effect” value was -60.17%.

With `O=C(NC1CCCc2nc(N3CCOCC3)ncc21)C1CCCCC1` (stereo not given), the “Percent Effect” value is on record as 91.3%.

Regarding `O=C(NCCSc1cnn[nH]1)c1c[nH]nc1C1CCCCC1`, the “Percent Effect” value is recorded as -9.483%.

Turning to `COc1cc(-c2cc(C3CCOC3)c(C#N)c(N)n2)ccc1O` (stereo not given), the “Percent Effect” value is recorded as -3.198%.

Take `Cc1cc(C(=O)NCC2CCS(=O)(=O)C2)ccc1NC(=O)c1ccco1` (stereo not given): the “Percent Effect” value worked out at 105.8%.

In the case of `Cc1ccnc(NC(=O)c2ccc(Cl)o2)c1`, the “Percent Effect” value was -0.2777%.

For `CN(C)Cc1csc(-c2nccn2CCc2cccnc2)c1`, the “Percent Effect” value was -6.294%.

Take `COc1ccc(-c2nnc(CN3CCNC(=O)C3)o2)cc1`: the “Percent Effect” value is on record as -34.6%.

In the case of `Cc1noc(C2CCC3(CCN(C(=O)c4c(C)noc4C)CC3)O2)n1` (stereo not given), the “Percent Effect” value was found to be -1.941%.

For `Cc1cc(CN2CCCC(NS(C)(=O)=O)C2)ccc1-n1cncn1` (stereo not given), the “Percent Effect” value was 11.85%.

Turning to `COC(=O)CNC(=O)CCCn1cnc2ccccc2c1=O`, the “Percent Effect” value is recorded as 126.5%.

As to `Cc1nnc(C2Cc3ccccc3CN2Cc2nc(C(C)C)no2)o1` (stereo not given), the “Percent Effect” value worked out at 134.6%.

For the compound `Cc1c(C(=O)NS(=O)(=O)c2ccsc2)cnn1CC(C)C`, the “Percent Effect” value is listed as 9.8%.

For the compound `CC(Nc1cccc(Oc2ccc(C#N)cn2)c1)C(=O)NC1CC1` (stereo not given), the “Percent Effect” value was 4.844%.

As to `CSc1ccc(NS(=O)(=O)c2cnn(C)c2)cn1`, the “Percent Effect” value is -3.394%.

`COc1cn(-c2ccccc2)nc1C(=O)NCCCN1CCCC(C)C1` (stereo not given): the “Percent Effect” value is given as 0.4079%.

Regarding `CC(=O)N1CCN(c2ccccc2CNc2ccc3[nH]ncc3c2)CC1`, the “Percent Effect” value is on record as -1.242%.

Take `Cc1ncccc1CNc1ccc(OCCO)nc1`: the “Percent Effect” value was -18.76%.

As for `Cc1cccc(C2(CNC(=O)C(C)NC(N)=O)CCCC2)c1` (stereo not given), the “Percent Effect” value was -11.64%.

Consider `CS(=O)(=O)N1CCCC12CCCN(C(=O)c1ccc[nH]1)C2` (stereo not given), for which the “Percent Effect” value is reported as -4.016%.
